The record followed here is PubChem BioAssay (NCI).

Common to all, as to assay: NCI-60 one-dose screen, 48 h (100 = growth as untreated, 0 = no growth, -100 = all killed)
One test deals with HCT-15 colon. The conditions noted are these: 10 µM unless noted.
Another test relates to HT29 colon. The conditions noted are these: 10 µM unless noted.
Another test has as its system SNB-19 CNS. The conditions noted are these: 10 µM unless noted.
The subject of a further test is U251 CNS. The conditions noted are these: 10 µM unless noted.
A further test deals with PC-3 prostate. To be noted: 10 µM unless noted.
The subject of a further test is SK-MEL-5 melanoma. The conditions noted are these: 10 µM unless noted.
The subject of the next test is UACC-62 melanoma. The conditions noted are these: 10 µM unless noted.
In another test the test system is LOX IMVI melanoma. The conditions noted are these: 10 µM.
Another test has as its system SK-MEL-28 melanoma. To be noted: 10 µM unless noted.
The subject of another test is SK-MEL-2 melanoma. The conditions noted are these: 10 µM unless noted.
The next test concerns EKVX NSCLC. To be noted: 10 µM unless noted.
The next test concerns SN12C renal. The conditions noted are these: 10 µM unless noted.
For a further test, the system named is UO-31 renal. The conditions noted are these: 10 µM unless noted.
The next test deals with TK-10 renal. The conditions noted are these: 10 µM unless noted.
In a further test the test system is ACHN renal. The conditions noted are these: 10 µM unless noted.
In another test the test system is CAKI-1 renal. To be noted: 10 µM unless noted.
In a further test the test system is A498 renal. To be noted: 10 µM unless noted.
Another test has as its system CCRF-CEM leukemia. To be noted: 10 µM unless noted.
The subject of the next test is MOLT-4 leukemia. The conditions noted are these: 10 µM unless noted.
The test system of the next test is SNB-75 CNS. The conditions noted are these: 10 µM unless noted.

About 83,000 compounds went through this panel and 20% of them were active in at least one assay; those are over-represented in the sample as a whole.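 Interpretation: 100, growth as untreated; towards 0, rising growth inhibition; 0, no net growth; 0 to -100, cell death. Compounds scoring below 10 were considered active.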 Unmarked numbers belong to inactive results. Active and inactive are the calls of the source.

On to `O=[N+]([O-])c1ccc(C(Br)c2ccc([N+](=O)[O-])cc2)cc1`, for which the growth is 57.8% in the test on HCT-15 colon; 72.7% in the test with HT29 colon; 106% in the test on SNB-19 CNS; 88.6% in the test with U251 CNS; 61.8% in the test on PC-3 prostate; 68.1% in the test on SK-MEL-5 melanoma. Also, the growth is 79.5% in the test with UACC-62 melanoma; -40.1% (active) in the test with LOX IMVI melanoma; 105% in the test on SK-MEL-28 melanoma; 97.6% in the test with SK-MEL-2 melanoma; 109% with EKVX NSCLC; 54.9% in the test on SN12C renal. Moreover, the growth with UO-31 renal is 47.4%; in the test with TK-10 renal it was 97.5%; with ACHN renal it was 98.3%; in the test with CAKI-1 renal, 92.2%; with A498 renal it was 101%; with CCRF-CEM leukemia, 16.3%. The growth with MOLT-4 leukemia is 12.5%.
As for `CN(C)CC(C)(CN(C)C)C(=O)/C=C/c1c(Cl)cccc1Cl`, the growth was -65.6% (active) in the test with HCT-15 colon; 12.2% in the test with HT29 colon; 64.5% in the test on SNB-75 CNS; 40.4% in the test on U251 CNS; 46.2% in the test with PC-3 prostate; 56.3% in the test with SK-MEL-5 melanoma. The growth is 20.1% in the test on UACC-62 melanoma; -100% (active) in the test with LOX IMVI melanoma; 4.32% (active) in the test with SK-MEL-28 melanoma; 79.7% in the test on SK-MEL-2 melanoma; 50.9% in the test with SN12C renal; -8.98% (active) in the test on TK-10 renal. The growth in the test on ACHN renal was -100% (active); in the test with CAKI-1 renal, 52.7%; with A498 renal, 119%; in the test on CCRF-CEM leukemia, -4.65% (active); with MOLT-4 leukemia it was -19.3% (active).
For `CCOc1ccc(C(CN2CCOCC2)C(C)=O)cc1OC` (stereo not drawn), the growth was 54.2% in the test with HCT-15 colon; 107% in the test on HT29 colon; 103% in the test on SNB-19 CNS; 95.9% with U251 CNS; 101% in the test on PC-3 prostate; 93.6% in the test with SK-MEL-5 melanoma. The growth in the test on UACC-62 melanoma is 93.6%; with LOX IMVI melanoma it was 68.9%; in the test on SK-MEL-28 melanoma, 102%; in the test on SK-MEL-2 melanoma, 111%; with EKVX NSCLC, 96.2%; with SN12C renal, 86.6%. Also, the growth in the test on UO-31 renal was 75.4%; in the test on TK-10 renal, 49.8%; in the test with ACHN renal it was 79.6%; with CAKI-1 renal it was -89.9% (active); in the test with A498 renal, 92.2%; in the test on CCRF-CEM leukemia it was 52.7%. Moreover, the growth in the test with MOLT-4 leukemia is 87.2%.
Take `CC(C)(C)CC(C)(C)c1ccc(OCCOCCSC(=N)N)cc1`: the growth in the test on HCT-15 colon was 0.972% (active); in the test on HT29 colon, -7.31% (active); in the test with SNB-75 CNS, 74.8%; in the test on PC-3 prostate, 42.6%; in the test on SK-MEL-5 melanoma, -70.2% (active); in the test on UACC-62 melanoma, 75.7%. The growth is -81% (active) with LOX IMVI melanoma; -57.1% (active) in the test with SK-MEL-28 melanoma; 85% in the test with SK-MEL-2 melanoma; 55% with SN12C renal; 53.2% in the test with UO-31 renal; 78% in the test on TK-10 renal. Moreover, the growth was 33.5% in the test on ACHN renal; 65.3% in the test on CAKI-1 renal; 75.3% in the test on A498 renal; 0.0306% (active) with CCRF-CEM leukemia; 14.4% in the test with MOLT-4 leukemia.
Turning to `CCOc1ccc(C(C[N+](=O)[O-])Sc2ccccc2N)cc1` (stereo not drawn), the growth is -11.3% (active) in the test with HCT-15 colon; -49.7% (active) in the test on HT29 colon; 61.3% in the test with SNB-75 CNS; 9.82% (active) with U251 CNS; 10.7% with PC-3 prostate; 40.9% in the test on SK-MEL-5 melanoma. For the same compound, the growth in the test with UACC-62 melanoma is 64.6%; in the test with SK-MEL-28 melanoma, -36.4% (active); in the test on SK-MEL-2 melanoma, 98.7%; in the test with EKVX NSCLC, 66.9%; in the test with SN12C renal, 65%; in the test on UO-31 renal, -62.9% (active). For the same compound, the growth in the test on TK-10 renal is 106%; with ACHN renal, 55.4%; in the test with CAKI-1 renal it was 64.6%; in the test with A498 renal it was 109%; with CCRF-CEM leukemia, 30.3%; with MOLT-4 leukemia it was 4.52% (active).
`CN(C)c1ccc(/C=C/c2sc3ccc4ccccc4c3[n+]2C)cc1`: the growth with HCT-15 colon is 0.902% (active); in the test with HT29 colon it was -100% (active); with SNB-19 CNS it was -32.5% (active); in the test with U251 CNS it was -51.2% (active); in the test with PC-3 prostate, -38% (active); with SK-MEL-5 melanoma, -100% (active). In addition, the growth is -75% (active) in the test on UACC-62 melanoma; -35.3% (active) in the test on LOX IMVI melanoma; -56.6% (active) in the test on SK-MEL-28 melanoma; -13.6% (active) in the test on EKVX NSCLC; -54.3% (active) in the test with SN12C renal; 15.9% in the test with UO-31 renal. Besides, the growth in the test on TK-10 renal was -42.1% (active); in the test with ACHN renal, -49.3% (active); in the test with CAKI-1 renal it was -10.9% (active); in the test with A498 renal, -20.8% (active); in the test with CCRF-CEM leukemia, -8.92% (active); with MOLT-4 leukemia, -26.7% (active).
As to `S=C(S)OCN1CCOCC1`, the growth with HCT-15 colon was 91.3%; with HT29 colon, 19.7%; in the test with SNB-19 CNS it was 103%; in the test with U251 CNS, 40.9%; with PC-3 prostate, 89.6%; with SK-MEL-5 melanoma, 101%. Besides, the growth is 98.8% in the test on UACC-62 melanoma; 63.4% in the test with LOX IMVI melanoma; 97.4% in the test on EKVX NSCLC; 103% with SN12C renal; 75.9% in the test with UO-31 renal; 97.9% with TK-10 renal. The growth in the test with ACHN renal is 100%; in the test with CAKI-1 renal, 92.6%; in the test with A498 renal it was 70.6%; in the test on CCRF-CEM leukemia, 59%; in the test with MOLT-4 leukemia it was 92.5%.
Consider `N=C(N)Sc1cccc[n+]1[O-]`, for which the growth is 32.8% in the test with HCT-15 colon; 50.3% in the test with HT29 colon; 59% in the test on SNB-19 CNS; 41.5% in the test on U251 CNS; 38.1% in the test on PC-3 prostate; 56.2% in the test with SK-MEL-5 melanoma. The growth in the test with UACC-62 melanoma is 23.2%; in the test on LOX IMVI melanoma, -30.9% (active); in the test on SK-MEL-28 melanoma it was 26.1%; in the test on SK-MEL-2 melanoma it was 59%; in the test on SN12C renal, 101%; with UO-31 renal, 36.1%. For the same compound, the growth is 86.2% in the test with TK-10 renal; 48.6% with ACHN renal; 79.5% with CAKI-1 renal; 81.7% with A498 renal; -8.85% (active) in the test on CCRF-CEM leukemia; 12.7% in the test on MOLT-4 leukemia.
